Read-out in assay [1]: Cyclin D1 (CCND1), CCND1 (gene 595)
Briefly: LTEA_HepaRG_CCND1: Life Technologies and Expression Analysis (LTEA) Assay for Cyclin D1 (CCND1) using HepaRG (AID 2283451).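 On AC50: TaqMan qRT-PCR transcript level normalised to ACTB GAPDH and POLR2A housekeeping genes.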 The settings on record: mRNA level, 48 h; actives raise or lower the signal. An outline of the steps: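 Differentiated human HepaRG cells in serum-free induction medium were exposed 48 h to eight half-log concentrations up to 100 uM in 0.5% DMSO; mRNA quantified by TaqMan qRT-PCR, normalized to ACTB, GAPDH, POLR2A, fitted bidirectionally versus DMSO.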

Read-out in assay [2]: catalase (CAT), CAT (gene 847)
In words: LTEA_HepaRG_CAT: Life Technologies and Expression Analysis (LTEA) Assay for catalase (CAT) using HepaRG (AID 2283452). The following applies: mRNA level, 48 h; actives raise or lower the signal. An outline of the steps: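 HepaRG cells in serum-free induction medium, 0.5% DMSO vehicle, exposed 48 h in duplicate over 8 half-log concentrations from 100 uM. CAT mRNA measured by qRT-PCR, normalized to ACTB, GAPDH, POLR2A; bidirectional fit versus DMSO.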

Read-out in assay [3]: flavin-containing dimethylaniline monooxygenases 3 (FMO3), FMO3 (gene 2328)
In words: LTEA_HepaRG_FMO3: Life Technologies and Expression Analysis (LTEA) Assay for flavin-containing dimethylaniline monooxygenases 3 (FMO3) using HepaRG (AID 2283453). The settings on record: mRNA level, 48 h; actives raise or lower the signal. A digest of the protocol: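 HepaRG, 48 h exposure, 8-pt half-log series from 100 uM, 0.5% DMSO vehicle, duplicates; FMO3 transcript by Fluidigm TaqMan qRT-PCR, housekeeping-normalized; gain/loss fit vs DMSO.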

Read-out in assay [4]: Cytochrome P450 (CYP1A1), CYP1A1 (gene 1543)
Briefly: LTEA_HepaRG_CYP1A1: Life Technologies and Expression Analysis (LTEA) Assay for Cytochrome P450 (CYP1A1) using HepaRG (AID 2283454). The settings on record: mRNA level, 48 h; actives raise or lower the signal. An outline of the steps:
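Differentiated HepaRG cells in serum-free induction medium were exposed in duplicate for 48 h to eight half-log concentrations up to 100 uM in 0.5% DMSO. CYP1A1 mRNA was quantified by TaqMan qRT-PCR, normalized to ACTB, GAPDH and POLR2A.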

Read-out in assay [5]: CFLAR gene, CFLAR (gene 8837)
In words: LTEA_HepaRG_CFLAR: Life Technologies and Expression Analysis (LTEA) Assay for CFLAR gene using HepaRG (AID 2283455). The settings on record: mRNA level, 48 h; actives raise or lower the signal. A digest of the protocol:
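Differentiated HepaRG cells in serum-free induction medium were exposed 48 h in duplicate to eight half-log concentrations up to 100 uM in 0.5% DMSO; mRNA measured by TaqMan qRT-PCR, normalized to ACTB, GAPDH, POLR2A; bidirectional fitting versus DMSO.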

Read-out in assay [6]: Forkhead box O1 (FOXO1), FOXO1 (gene 2308)
In words: LTEA_HepaRG_FOXO1: Life Technologies and Expression Analysis (LTEA) Assay for Forkhead box O1 (FOXO1) using HepaRG (AID 2283456). The settings on record: mRNA level, 48 h; actives raise or lower the signal. A digest of the protocol: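 Differentiated HepaRG cells, in serum-free induction medium with 0.5% DMSO, exposed 48 h in duplicate to 8-point half-log series from 100 uM. FOXO1 mRNA measured by TaqMan qRT-PCR, normalized to ACTB, GAPDH, POLR2A; bidirectional fit versus DMSO.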

Read-out in assay [7]: growth arrest and DNA damage 45 (GADD45A), GADD45A (gene 1647)
In words: LTEA_HepaRG_GADD45A: Life Technologies and Expression Analysis (LTEA) Assay for growth arrest and DNA damage 45 (GADD45A) using HepaRG (AID 2283458). The settings on record: mRNA level, 48 h; actives raise or lower the signal. A digest of the protocol:
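Human HepaRG liver cells are treated in duplicate for 48 h with chemicals in 0.5% DMSO, highest concentration 100 uM. Expression is read by qRT-PCR and analyzed in both directions against vehicle.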

Read-out in assay [8]: Forkhead box O3 (FOXO3), FOXO3 (gene 2309)
In words: LTEA_HepaRG_FOXO3: Life Technologies and Expression Analysis (LTEA) Assay for Forkhead box O3 (FOXO3) using HepaRG (AID 2283459). The settings on record: mRNA level, 48 h; actives raise or lower the signal. An outline of the steps: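 Differentiated human HepaRG cells, 48 h post-plating, exposed in duplicate for 48 h in serum-free induction medium; 8-point half-log series from 100 uM in 0.5% DMSO. FOXO3 mRNA by TaqMan qRT-PCR, normalized to ACTB/GAPDH/POLR2A; bidirectional fit versus DMSO.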

Read-out in assay [9]: growth arrest and DNA damage 45 (GADD45B), GADD45B (gene 4616)
Briefly: LTEA_HepaRG_GADD45B: Life Technologies and Expression Analysis (LTEA) Assay for growth arrest and DNA damage 45 (GADD45B) using HepaRG (AID 2283461). The settings on record: mRNA level, 48 h; actives raise or lower the signal. A digest of the protocol: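 Differentiated HepaRG cells, plated 48 h then switched to serum-free induction medium, were exposed 48 h in duplicate to eight half-log concentrations from 100 uM in 0.5% DMSO; mRNA quantified by qRT-PCR, normalized to ACTB/GAPDH/POLR2A, bidirectional fit versus DMSO.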

Read-out in assay [10]: ABC Transporter (ABCB11), ABCB11 (gene 8647)
Briefly: LTEA_HepaRG_ABCB11: Life Technologies and Expression Analysis (LTEA) Assay for ABC Transporter (ABCB11) using HepaRG (AID 2283463). The following applies: mRNA level, 48 h; actives raise or lower the signal. An outline of the steps:
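Differentiated human HepaRG cells in serum-free induction medium, dosed in duplicate for 48 h. Eight-point half-log series from 100 uM in 0.5% DMSO; ABCB11 mRNA by qRT-PCR, normalized to ACTB, GAPDH, POLR2A, fitted bidirectionally versus DMSO.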

Read-out in assay [11]: ABC Transporter (ABCC2), ABCC2 (gene 1244)
Briefly: LTEA_HepaRG_ABCC2: Life Technologies and Expression Analysis (LTEA) Assay for ABC Transporter (ABCC2) using HepaRG (AID 2283464). The following applies: mRNA level, 48 h; actives raise or lower the signal. An outline of the steps:
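HepaRG cells were plated 48 h, switched to serum-free induction medium, then exposed in duplicate for 48 h to 8 concentrations (top 100 uM, half-log steps, 0.5% DMSO). ABCC2 mRNA was measured by qRT-PCR normalized to ACTB/GAPDH/POLR2A; bidirectional fitting versus DMSO.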

Read-out in assay [12]: Broad substrate specificity ATP-binding cassette transporter ABCG2 (Homo sapiens) (UniProt Q9UNQ0)
In words: LTEA_HepaRG_ABCG2: Life Technologies and Expression Analysis (LTEA) Assay for ABC Transporter (ABCG2) using HepaRG (AID 2283465). The settings on record: mRNA level, 48 h; actives raise or lower the signal. An outline of the steps:
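Differentiated HepaRG cells were exposed for 48 h in serum-free induction medium to 8 half-log concentrations, top 100 uM, in 0.5% DMSO. ABCG2 mRNA was measured by qRT-PCR, normalized to ACTB, GAPDH and POLR2A, with bidirectional fitting versus DMSO.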

Read-out in assay [13]: ATP-citrate lyase (ACLY), ACLY (gene 47)
In words: LTEA_HepaRG_ACLY: Life Technologies and Expression Analysis (LTEA) Assay for ATP-citrate lyase (ACLY) using HepaRG (AID 2283466). The settings on record: mRNA level, 48 h; actives raise or lower the signal. A digest of the protocol: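 Differentiated HepaRG cells exposed 48 h in serum-free induction medium to eight half-log concentrations up to 100 uM in 0.5% DMSO, duplicates. Transcript measured by Fluidigm TaqMan qRT-PCR, normalized to ACTB, GAPDH, POLR2A; bidirectional fit versus DMSO.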

Read-out in assay [14]: Peroxisomal acyl-coenzyme A oxidase 1 (ACOX1) gene, ACOX1 (gene 51)
Briefly: LTEA_HepaRG_ACOX1: Life Technologies and Expression Analysis (LTEA) Assay for Peroxisomal acyl-coenzyme A oxidase 1 (ACOX1) gene using HepaRG (AID 2283467). The following applies: mRNA level, 48 h; actives raise or lower the signal. A digest of the protocol: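 HepaRG cells, plated 48 h then switched to serum-free induction medium, were exposed in duplicate for 48 h to 8-point half-log concentrations up to 100 uM in 0.5% DMSO. ACOX1 mRNA was measured by qRT-PCR, normalized to ACTB/GAPDH/POLR2A, and fitted bidirectionally versus DMSO.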

Read-out in assay [15]: Bcl-2 (BAD) gene, BAD (gene 572)
In words: LTEA_HepaRG_BAD: Life Technologies and Expression Analysis (LTEA) Assay for Bcl-2 (BAD) gene using HepaRG (AID 2283469). The settings on record: mRNA level, 48 h; actives raise or lower the signal. An outline of the steps:
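Differentiated HepaRG cells were exposed in duplicate in 0.5% DMSO for 48 h to eight-point half-log concentrations up to 100 uM. BAD mRNA was measured by Fluidigm TaqMan qRT-PCR, normalized to ACTB, GAPDH and POLR2A, and fitted bidirectionally against DMSO.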

Read-out in assay [16]: Bcl-2 (BAX) gene, BAX (gene 581)
Briefly: LTEA_HepaRG_BAX: Life Technologies and Expression Analysis (LTEA) Assay for Bcl-2 (BAX) gene using HepaRG (AID 2283470). The settings on record: mRNA level, 48 h; actives raise or lower the signal. An outline of the steps:
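Concentration-response endpoint fitted in both directions relative to 0.5% DMSO vehicle. Human HepaRG cultures receive test chemicals for 48 h at up to 100 uM; BAX mRNA is quantified by qRT-PCR against housekeeping genes.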

Read-out in assay [17]: ABC Transporter (ABCC3), ABCC3 (gene 8714)
Briefly: LTEA_HepaRG_ABCC3: Life Technologies and Expression Analysis (LTEA) Assay for ABC Transporter (ABCC3) using HepaRG (AID 2283462). The settings on record: mRNA level, 48 h; actives raise or lower the signal. An outline of the steps: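 HepaRG cells in serum-free induction medium were exposed for 48 h in duplicate to 8-point half-log concentrations topping at 100 uM in 0.5% DMSO. ABCC3 mRNA was measured by qRT-PCR normalized to ACTB, GAPDH and POLR2A, with bidirectional fitting versus DMSO.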

A short description of assay [18]: CEETOX_H295R_TESTO: CeeTox H295R High-throughput Steroidogenesis Assay for Testosterone (TESTO) (AID 2283457). The settings on record: actives raise or lower the signal. An outline of the steps:
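H295R human adrenal cells in DMEM/F12 with ITS+ and Nu-Serum, exposed to chemicals for 48 h. Testosterone in medium measured by MTBE extraction, reverse-phase HPLC-MS/MS; bidirectional fit versus DMSO baseline. MTT viability checked in same wells.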

Read-out in assay [19]: Alkaline Phosphatase, Placental (ALPP) gene, ALPP (gene 250)
Briefly: LTEA_HepaRG_ALPP: Life Technologies and Expression Analysis (LTEA) Assay for Alkaline Phosphatase, Placental (ALPP) gene using HepaRG (AID 2283468). The following applies: mRNA level, 48 h; actives raise or lower the signal. A digest of the protocol: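 Differentiated human HepaRG cells were plated and cultured 48 h, then exposed in duplicate for 48 h in serum-free induction medium to eight half-log concentrations from 100 uM in 0.5% DMSO. ALPP mRNA was measured by TaqMan qRT-PCR, normalized to ACTB, GAPDH, POLR2A.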

Activity calls are given as the source filed them. How the source made its calls: active means hit-call score of the fitted dose curve at least 0.9, where 1 is the maximum; inactive means score below 0.9.

Usually AC50 stands for the concentration giving half of the maximal activity seen.

Sequence of Broad substrate specificity ATP-binding cassette transporter ABCG2 (Homo sapiens) (Q9UNQ0 whole entry, looked up): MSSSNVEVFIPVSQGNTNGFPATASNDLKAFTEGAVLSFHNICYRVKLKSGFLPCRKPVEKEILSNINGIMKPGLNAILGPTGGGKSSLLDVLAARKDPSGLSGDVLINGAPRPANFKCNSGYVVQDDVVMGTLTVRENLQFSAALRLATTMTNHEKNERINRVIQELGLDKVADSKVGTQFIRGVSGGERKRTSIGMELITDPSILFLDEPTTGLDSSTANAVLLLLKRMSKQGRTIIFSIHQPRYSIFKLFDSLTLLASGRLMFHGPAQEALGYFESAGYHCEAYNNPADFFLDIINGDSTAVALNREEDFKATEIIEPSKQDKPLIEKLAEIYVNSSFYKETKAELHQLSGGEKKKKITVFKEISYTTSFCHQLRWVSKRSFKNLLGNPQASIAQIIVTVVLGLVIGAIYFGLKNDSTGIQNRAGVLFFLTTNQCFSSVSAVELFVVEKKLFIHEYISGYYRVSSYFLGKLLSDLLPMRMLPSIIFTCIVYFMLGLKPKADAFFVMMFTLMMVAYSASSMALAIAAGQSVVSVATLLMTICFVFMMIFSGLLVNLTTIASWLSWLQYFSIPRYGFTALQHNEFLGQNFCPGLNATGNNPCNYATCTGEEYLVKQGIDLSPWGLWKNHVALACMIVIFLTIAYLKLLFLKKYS

With `CCCCCCCC(=O)O`, the compound was called inactive in [1], in [2], in assay [3], in assay [4], in assay [5] and in [6]. In addition, the outcome in assay [7], in assay [8], in assay [9], in [10], in assay [11] and in assay [12] was inactive. Further, the compound was called inactive in assay [15] and in assay [16]. Besides, the AC50 was 12.4 µM (active) in assay [13] and 12.5 µM (active) in assay [14].

Take `NC(=O)N1C(=O)C(C(=O)c2cc(Cl)cs2)c2cc(F)c(Cl)cc21` (stereo unspecified): the AC50 in [1] was 13.1 µM (active); in assay [2], 25.1 µM (active); in assay [3], 20 µM (active); in assay [4], 3.31 µM (active); in assay [6] it was 12.6 µM (active); in assay [7], 36 µM (active). The AC50 in [8] is 35 µM (active); in assay [9], 28.1 µM (active); in assay [17], 12.8 µM (active); in assay [10] it was 15.6 µM (active); in assay [11] it was 27.7 µM (active); in assay [12], 50 µM (active). Besides, the AC50 in [13] is 21 µM (active); in assay [14], 50 µM (active). Also, the call in assay [5], in assay [15] and in assay [16] was inactive.

For the compound `O=C(O)c1ccccc1C(c1ccc(O)cc1)c1ccc(O)cc1`, the outcome in [2], in [3], in assay [4], in assay [5], in [6] and in assay [18] was inactive. Besides, the compound was classed as inactive in [7], in assay [8], in [9], in assay [10], in assay [11] and in assay [12]. Besides, the outcome in [13], in assay [14], in assay [19], in [15] and in [16] was inactive.

As to `NC(=O)N(O)[C@@H]1C=C[C@H](Oc2cccc(Oc3ccc(F)cc3)c2)C1`, the AC50 was 84.1 µM (active) in assay [1]; 50 µM (active) in [2]; 42.7 µM (active) in [3]; 27.3 µM (active) in assay [4]; 67.3 µM (active) in [5]; 82.1 µM (active) in assay [6]. The AC50 in [7] was 64 µM (active); in assay [10], 68 µM (active); in assay [11], 82.5 µM (active); in assay [12] it was 34.9 µM (active); in [13], 22.7 µM (active); in assay [14], 65.1 µM (active). In assay [16], the AC50 was 64.5 µM (active). The compound was classed as inactive in [8], in [9] and in [15].
